Data as given in the supplement of paper PMC13380429.
Unmarked numbers belong to inactive results.

system: Vero E6 infected with SARS-CoV-2; assay: inhibition of SARS-CoV-2 cytopathic effect; higher = more antiviral protection, active = above 15; conditions: 10000 nM; 48 h

SMILES	inhibition of SARS-CoV-2 cytopathic effect
Clc1ccc(-c2nc3sccn3c2/C=N/OCc2ccc(Cl)c(Cl)c2)cc1	0.21%
C[C@H]1CNCCCN1S(=O)(=O)c1cccc2cncc(F)c12 [ripasudil]	-5.58%
COc1ccc(-n2[nH]c3c4c(ncc3c2=O)CCCCC4)cc1	-1.86%
N[C@@H]1CONC1=O [cycloserine-(D)]	-3.61%
C[C@@H](N)c1ccc(C(=O)Nc2ccnc3[nH]ccc23)cc1	-13.4%
CCn1cc(C(=O)O)c(=O)c2cc(F)c(N3CCNC(C)C3)c(F)c21 (stereo unspecified) [lomefloxacin]	-1.41%
CC(C)CCC[C@@H](C)[C@H]1CC[C@H]2[C@@H]3CC=C4C[C@@H](O)CC[C@]4(C)[C@H]3CC[C@]12C [cholesterol]	2.29%
O=C1c2ccccc2C(Cc2ccnc(F)c2)(Cc2ccnc(F)c2)c2ccccc21	-2.51%
Nc1ccn([C@H]2CC[C@@H](CO)O2)c(=O)n1 [zalcitabine]	-0.03%
CCCn1c(=O)c2[nH]c(C3CCCC3)nc2n(CCC)c1=O	1.86%
C[C@]12CC[C@H](O)C[C@H]1CC[C@@H]1[C@@H]2CC[C@]2(C)[C@@H](c3ccc(=O)oc3)C[C@H]3O[C@]132 [resibufogenin]	-20.4%
c1ccc(Cn2c(N3CCNCC3)nc3ccccc32)cc1 [lerisetron]	-5.52%
O=C(O)CC/C=C\C[C@@H]1CO[C@H](c2ccccc2Cl)O[C@@H]1c1ccccc1O (racemic)	-2.08%
CCCC(=O)OCOC(=O)C1=C(C)NC(C)=C(C(=O)OC)C1c1cccc(Cl)c1Cl (stereo unspecified) [cleviprex]	4.07%
Cc1cc(C)nc(NS(=O)(=O)c2ccc(N)cc2)n1 [sulfamethazine]	-1.06%
CCC(=O)O[C@@H](O[P@@](=O)(CCCCc1ccccc1)CC(=O)N1C[C@H](C2CCCCC2)C[C@H]1C(=O)O)C(C)C [fosinopril]	3.18%

SMILES	inhibition of SARS-CoV-2 cytopathic effect
Oc1ccc(CC2NCCc3cc(O)c(O)cc32)cc1 (stereo unspecified) [higenamine]	-2.56%
O=C(O)Cn1nnc(-c2cc(N3CCC(Oc4cc(F)ccc4Br)CC3)no2)n1	1.73%
CC(C)C(=O)c1c(C(C)C)nn2ccccc12 [ibudilast]	2.39%
N[C@H](C(=O)O)[C@H](O)c1ccc(O)c(O)c1 [droxidopa]	-5.92%
Cc1cc(=O)[nH]c(=S)[nH]1 [methylthiouracil]	-0.31%
CCCCN(CCCC)C(=O)CN1C[C@H](c2ccc3c(c2)OCO3)[C@@H](C(=O)O)[C@@H]1c1ccc(OC)cc1 [atrasentan]	1.46%
Cc1csc(S(=O)(=O)N(CC(C)C)c2cc3c(cc2OCc2ccc(C(=O)O)cc2)CCC3)n1	2.78%
N=C(N)Nc1ccc(C(=O)Oc2ccc3cc(C(=N)N)ccc3c2)cc1 [nafamostat]	4.81%
CC(C)SC(=N)N [S-isopropylisothiourea]	2.04%
O=C(NCC(=O)N1CCCC1)Nc1ccc2cnccc2c1	-1.4%
CCC(CC)O[C@@H]1C=C(C(=O)O)C[C@H](N)[C@H]1NC(C)=O [oseltamivir-carboxylate]	-0.82%
O=C(c1ccc(CN2CCOCC2)cc1)N1CCN(C2CC2)CC1 [bavisant]	5.67%
Cc1ccc(NC(=O)c2cccc(N(C)C)c2)cc1NC(=O)c1ccc(O)cc1	6.69%
CC(=O)[C@H]1CC[C@H]2[C@@H]3CCC4=CC(=O)CC[C@]4(C)[C@H]3CC[C@]12C [progesterone]	5.82%
N[C@@H](C(=O)O)c1ccc(C(=O)O)c(O)c1 (racemic) [4-carboxy-3-hydroxyphenylglycine-(RS)]	-0.565%
